Here are results for 40 molecules from PubChem BioAssay (NCI).

This is part of a sample that, as a whole, favours compounds with a hit. Of some 83,000 tested, about 20% had one in any assay.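 Plates (96-well) were seeded with cells, treated with compound at one concentration, and incubated for 48 hours before percent growth was determined.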 Unmarked numbers belong to inactive results. Activity calls are given as the source filed them. How the source made its calls: active means growth percent below 10; inactive means the rest.

In this assay the test system is MDA-MB-468 breast. Description: NCI-60 one-dose screen, 48 h (100 = growth as untreated, 0 = no growth, -100 = all killed). As to conditions: 10 µM unless noted.
For `COc1cc(/C=C/C(=O)c2ccc(NC(=O)CN3CCN(c4cc5c(cc4F)c(=O)c(C(=O)O)cn5C4CC4)CC3)cc2)cc(OC)c1OC`, the growth was -1.82% (active).
`CC1CCN(CC(=O)Nn2c(COc3ccccc3)nc3ccccc3c2=O)CC1`: the growth was 50.9%.
As for `O=C1N/C(=C\c2ccccc2)c2ncccc21`, the growth was 96.2%.
In the case of `CCNCCCn1c2c(c3ccc([N+](=O)[O-])cc3c1=O)C(=O)c1cc(OC)cnc1-2` it was -34.3% (active); in that of `O=C1/C(=C\c2cn(-c3nc(N4CCOCC4)nc(N4CCOCC4)n3)c3ccccc23)c2ccccc2N1c1c(Cl)cccc1Cl`, 17%; in that of `C=CCCCOC1[C@H](OCc2ccccc2)C(OCc2ccccc2)C(OC)O[C@@H]1CNC(=O)c1cccc(I)c1` (stereo not given in full), 24.8%.
Consider `C=C1C(=O)O[C@H]2[C@H]1CC/C(Cn1cc(-c3ccc(N)cc3)nn1)=C\CC[C@@]1(C)O[C@@H]21`, for which the growth is -44.8% (active).
Regarding `Oc1c(N=Nc2nn[nH]n2)ccc2ccccc12`, the growth is 85.3%.
In the case of `Nc1c(C(=O)c2ccc(Br)cc2)sc2nc3c(cc12)CCCC3` it was 79.1%; in that of `COc1ccc(Nc2ncccc2C(=O)NCc2cn(Cc3cc(OC)cc(OC)c3)nn2)cc1`, 103%; in that of `COCCn1cc(-c2csc(-c3cn(C)c4ccc(Br)cc34)n2)c2cccnc21`, 54.8%.
As for `O=C(N(c1ccccc1)c1ccccc1)n1cc(I)c2nc(Cl)nc(Cl)c21`, the growth is 27.8%.
In the case of `CCOC(=O)c1c(Cl)c2c(n1Cc1ccc(OC)cc1)-c1oncc1CCC2` it was 101%; in that of `O=C(O)Cc1cccc(=O)c(O)c1C(=O)O`, 105%; in that of `Nc1nc(Nc2ccccc2SSc2ccccc2Nc2nc(N)nc(-c3ccc4ccccc4c3)n2)nc(-c2ccc3ccccc3c2)n1`, 103%.
`CCOc1cccc(/C=N/NC(=O)c2cccc(Nc3ccnc(C(F)(F)F)c3)c2)c1O`: the growth was 31.4%.
For the molecule `COc1cccc(NC(=O)Cn2cc3c(=O)oc4ccccc4c3n2)c1`, the growth was 101%.
In the case of `NCCSC(c1ccccc1)(c1ccccc1)c1ccccc1`, the growth is 8.69% (active).
In the case of `CCC(O)CC(CC)CO` (stereo not given) it was 113%.
`CN(c1ccc(F)cc1)S(=O)(=O)c1ccc(-c2cnc(C3CC3)o2)cc1`: the growth is -8.39% (active).
In the case of `CCCCCCCCCCCCCC[n+]1ccc(C)cc1` it was -29.9% (active); in that of `COc1ccc(-c2ccc(NNC(=O)c3ccc(F)cc3)nn2)cc1OC`, 56.2%.
Turning to `COc1cc(OC)c2sc(-c3ccc(-n4cncc4-c4ccc(N)cc4)cc3)nc2c1`, the growth was 67.3%.
`CCOC(=O)c1sc(N)nc1-c1ccccc1`: the growth is 97.4%.
In the case of `COc1ccc(C2c3sc4c(C)cccc4c3Oc3nc(CC(=O)Nc4ccccc4)[nH]c(=O)c32)cc1` (stereo not given) it was 18.6%; in that of `CC(C)(C)n1cc(-c2ccnc(NCCNS(=O)(=O)c3ccc(Br)cc3)c2)c(-c2cccc(O)c2)n1`, 2.11% (active).
In the case of `CCCCCCCCCc1ccc(OC(C)=O)cc1`, the growth is 104%.
For `Cc1cc(Cl)ccc1NC(=O)c1cc2ccccc2cc1O`, the growth was -9.61% (active).
Regarding `O=C1CCC(N2C(=O)c3cccc(NCCOCCOCCNC(=O)c4cc5c(o4)C(=O)c4ccccc4C5=O)c3C2=O)C(=O)N1` (stereo not given), the growth was -41.6% (active).
With `CCCCOC(=O)c1cc(O)c(O)c(O)c1`, the growth was 96.5%.
Take `C/C(=C(/c1ccc(Cl)cc1)c1ccc(OCCN)cc1)c1ccc(C)cc1`: the growth is 108%.
Regarding `CC1CN=C(c2cccc(-c3ccc(-c4ccccc4)o3)c2)N1` (stereo not given), the growth is -35.5% (active).
Turning to `Cc1ccccc1N1CCN(C2=C(Cl)C(=O)c3ncccc3C2=O)CC1`, the growth was -68.8% (active).
In the case of `CCC(=O)Nc1cc(Nc2cc(NC3CC3)n3ncc(C#N)c3n2)ccc1C` it was 1.64% (active); in that of `CCCCCCCCn1ccc2cc(NC(=O)Cn3cc(CN4CCN(CC)CC4)nn3)ccc21`, 62.1%.
As for `O=C(NNC(=O)c1ccc(-n2cc(-c3ccccc3)nn2)cc1)Nc1ccccc1`, the growth is 109%.
For `C=C(C)[C@@H]1CC[C@]2(COC(=O)c3cccnc3)CC[C@]3(C)[C@H](CC[C@@H]4[C@@]5(C)CCCN(C(=O)c6cccnc6)C(C)(C)[C@@H]5CC[C@]43C)[C@@H]12`, the growth was 23.3%.
In the case of `Cc1csc(NC(=O)c2sc3nc(-c4cccs4)ccc3c2N)n1` it was 82%.
With `COc1cc2c(cc1NC(=O)C(Cl)Cl)-c1ccc(NC(=O)C(Cl)Cl)cc1C2`, the growth was -58.3% (active).
Consider `O=[N+]([O-])c1ccc(-c2nc(N3CCOCC3)c3c4c(sc3n2)CCCC4)cc1`, for which the growth was 94.8%.
